Test results from PubChem BioAssay AID1159580 (chemical genetic matrix, 2015).
The whole screen tested about 5,500 compounds, of which about 2,000 (36%) were called active. Another 18% or so got no clear call; they are omitted. The list shows a part of the results. Values without a mark were called inactive. No stated cut-off is given here; in the data, active means normalized growth mostly below about 0.91 (no sharp cut-off); inconclusive means no clear call, values can overlap the other calls; inactive means mostly above about 0.92.

Experiment: chemical genetic growth profiling, strain panel (AID 1159580);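 further: tested at 20 µM; growth read once vehicle control cultures reached saturation at 30 °C; 1 = growth at the plate median or of vehicle wells; lower values mean less growth of the strain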
Details: growth OD

For CCCCCCCCCCCC(=O)OCC(COP(=O)(O)OCC(O)COP(=O)(O)OCC(COC(=O)CCCCCCCCCCC)OC(=O)CCCCCCCCCCC)OC(=O)CCCCCCCCCCC (centres undefined), which normalized growth (S. cerevisiae deletion strains, locus YBR021W, strain FUR4, hits give low values) is on record?
The normalized growth was 0.99.

What about the normalized growth (S. cerevisiae deletion strains, locus YBR229C, strain ROT2, hits give low values) of the same molecule?
The normalized growth was 0.967.

And the normalized growth (S. cerevisiae deletion strains, locus YCL029C, strain bik1, hits give low values)?
Its normalized growth is 1.01.

What about the normalized growth (S. cerevisiae deletion strains, locus YDL035C, strain GPR1, hits give low values) of the same molecule?
Its normalized growth is 0.663 (active).

What about the normalized growth (S. cerevisiae deletion strains, locus YDL074C, strain BRE1, hits give low values) of the same molecule?
The normalized growth was 0.72 (active).

And the normalized growth (S. cerevisiae deletion strains, locus YDL101C, strain DUN1, hits give low values)?
The normalized growth was 0.839 (active).

And the normalized growth (S. cerevisiae deletion strains, locus YDL185W, strain tfp1, hits give low values)?
The normalized growth was 0.981.

What about the normalized growth (S. cerevisiae deletion strains, locus YDL192W, strain arf1, hits give low values) of the same molecule?
The normalized growth was 0.972.

And the normalized growth (S. cerevisiae deletion strains, locus YDR101C, strain arx1, hits give low values)?
Its normalized growth is 1.03.

And the normalized growth (S. cerevisiae deletion strains, locus YDR162C, strain NBP2, hits give low values)?
The normalized growth was 0.55 (active).

What about the normalized growth (S. cerevisiae deletion strains, locus YDR318W, strain mcm21, hits give low values) of the same molecule?
Its normalized growth is 1.

What about the normalized growth (S. cerevisiae deletion strains, locus YDR388W, hits give low values) of the same molecule?
The normalized growth was 1.01.

And the normalized growth (S. cerevisiae deletion strains, locus YDR502C, strain sam2, hits give low values)?
Its normalized growth is 0.978.

What about the normalized growth (S. cerevisiae deletion strains, locus YEL061C, strain CIN8, hits give low values) of the same molecule?
Its normalized growth is 0.861 (active).

What about the normalized growth (S. cerevisiae deletion strains, locus YER110C, hits give low values) of the same molecule?
The normalized growth was 1.03.

What about the normalized growth (S. cerevisiae deletion strains, locus YER155C, strain BEM2, hits give low values) of the same molecule?
Its normalized growth is 1.02.

What about the normalized growth (S. cerevisiae deletion strains, locus YER167W, strain BCK2, hits give low values) of the same molecule?
Its normalized growth is 0.953.

And the normalized growth (S. cerevisiae deletion strains, locus YGL078C, strain dbp3, hits give low values)?
The normalized growth was 1.02.

What about the normalized growth (S. cerevisiae deletion strains, locus YGL086W, strain mad1, hits give low values) of the same molecule?
Its normalized growth is 0.927 (active).

What about the normalized growth (S. cerevisiae deletion strains, locus YGL248W, strain PDE1, hits give low values) of the same molecule?
Its normalized growth is 0.876 (active).

What about the normalized growth (S. cerevisiae deletion strains, locus YGR078C, strain PAC10, hits give low values) of the same molecule?
Its normalized growth is 0.879.

And the normalized growth (S. cerevisiae deletion strains, locus YGR135W, strain pre9, hits give low values)?
The normalized growth was 0.923.

What about the normalized growth (S. cerevisiae deletion strains, locus YGR229C, strain SMI1, hits give low values) of the same molecule?
Its normalized growth is 0.181 (active).

What about the normalized growth (S. cerevisiae deletion strains, locus YGR252W, strain gcn5, hits give low values) of the same molecule?
Its normalized growth is 0.887.

And the normalized growth (S. cerevisiae deletion strains, locus YHR030C, strain SLT2, hits give low values)?
The normalized growth was 0.965.

What about the normalized growth (S. cerevisiae deletion strains, locus YHR079C, strain IRE1 (second series), hits give low values) of the same molecule?
Its normalized growth is 1.04.

What about the normalized growth (S. cerevisiae deletion strains, locus YHR094C, strain hxt1, hits give low values) of the same molecule?
Its normalized growth is 1.03.

And the normalized growth (S. cerevisiae deletion strains, locus YHR129C, strain ARP1, hits give low values)?
The normalized growth was 0.902 (active).

And the normalized growth (S. cerevisiae deletion strains, locus YHR200W, strain rpn10, hits give low values)?
The normalized growth was 0.995.

And the normalized growth (S. cerevisiae deletion strains, locus YIL066C, strain RNR3, hits give low values)?
The normalized growth was 0.633 (active).

What about the normalized growth (S. cerevisiae deletion strains, locus YIL073C, strain SPO22, hits give low values) of the same molecule?
Its normalized growth is 0.524 (active).

And the normalized growth (S. cerevisiae deletion strains, locus YIL125W, strain kgd1, hits give low values)?
The normalized growth was 1.03.

What about the normalized growth (S. cerevisiae deletion strains, locus YIR030C, strain dcg1, hits give low values) of the same molecule?
The normalized growth was 1.03.

What about the normalized growth (S. cerevisiae deletion strains, locus YJL095W, strain BCK1, hits give low values) of the same molecule?
Its normalized growth is 0.816.

What about the normalized growth (S. cerevisiae deletion strains, locus YJL134W, strain LCB3, hits give low values) of the same molecule?
The normalized growth was 0.975.

What about the normalized growth (S. cerevisiae deletion strains, locus YJL168C, strain set2, hits give low values) of the same molecule?
Its normalized growth is 1.

And the normalized growth (S. cerevisiae deletion strains, locus YJL187C, strain SWE1 (second series), hits give low values)?
Its normalized growth is 0.703 (active).

And the normalized growth (S. cerevisiae deletion strains, locus YJR043C, strain POL32, hits give low values)?
The normalized growth was 0.632 (active).

What about the normalized growth (S. cerevisiae deletion strains, locus YKL009W, strain mrt4, hits give low values) of the same molecule?
Its normalized growth is 1.09.

What about the normalized growth (S. cerevisiae deletion strains, locus YKL068W, hits give low values) of the same molecule?
The normalized growth was 1.03.

What about the normalized growth (S. cerevisiae deletion strains, locus YKL085W, strain MDH1 (second series), hits give low values) of the same molecule?
Its normalized growth is 1.01.

What about the normalized growth (S. cerevisiae deletion strains, locus YKL085W, strain MDH1, hits give low values) of the same molecule?
Its normalized growth is 1.01.

What about the normalized growth (S. cerevisiae deletion strains, locus YKL190W, strain CNB1, hits give low values) of the same molecule?
Its normalized growth is 0.682 (active).

What about the normalized growth (S. cerevisiae deletion strains, locus YKR001C, strain vps1, hits give low values) of the same molecule?
The normalized growth was 0.986.

What about the normalized growth (S. cerevisiae deletion strains, locus YLR039C, strain RIC1, hits give low values) of the same molecule?
Its normalized growth is 0.671 (active).

What about the normalized growth (S. cerevisiae deletion strains, locus YLR058C, strain SHM2, hits give low values) of the same molecule?
Its normalized growth is 0.811 (active).

What about the normalized growth (S. cerevisiae deletion strains, locus YLR102C, strain apc9, hits give low values) of the same molecule?
Its normalized growth is 1.02.

What about the normalized growth (S. cerevisiae deletion strains, locus YLR262C, strain YPT6, hits give low values) of the same molecule?
The normalized growth was 0.798.

And the normalized growth (S. cerevisiae deletion strains, locus YLR268W, strain sec22, hits give low values)?
The normalized growth was 0.937.

What about the normalized growth (S. cerevisiae deletion strains, locus YLR330W, strain CHS5, hits give low values) of the same molecule?
Its normalized growth is 0.964.

And the normalized growth (S. cerevisiae deletion strains, locus YLR342W, strain FKS1 (second series), hits give low values)?
Its normalized growth is 0.549 (active).

And the normalized growth (S. cerevisiae deletion strains, locus YLR371W, strain rom2, hits give low values)?
The normalized growth was 0.971.

And the normalized growth (S. cerevisiae deletion strains, locus YLR418C, strain cdc73, hits give low values)?
The normalized growth was 0.765 (active).

What about the normalized growth (S. cerevisiae deletion strains, locus YML016C, strain PPZ1, hits give low values) of the same molecule?
Its normalized growth is 0.792 (active).

And the normalized growth (S. cerevisiae deletion strains, locus YML032C, strain rad52, hits give low values)?
The normalized growth was 1.03.

What about the normalized growth (S. cerevisiae deletion strains, locus YML124C, strain tub3, hits give low values) of the same molecule?
The normalized growth was 1.02.

What about the normalized growth (S. cerevisiae deletion strains, locus YMR078C, strain ctf18, hits give low values) of the same molecule?
The normalized growth was 1.02.

And the normalized growth (S. cerevisiae deletion strains, locus YMR223W, strain ubp8, hits give low values)?
Its normalized growth is 0.962.

What about the normalized growth (S. cerevisiae deletion strains, locus YMR263W, strain SAP30, hits give low values) of the same molecule?
The normalized growth was 0.923.

And the normalized growth (S. cerevisiae deletion strains, locus YMR307W, strain GAS1, hits give low values)?
The normalized growth was 0.475 (active).

What about the normalized growth (S. cerevisiae deletion strains, locus YNL067W, strain RPL9B, hits give low values) of the same molecule?
Its normalized growth is 0.891.

What about the normalized growth (S. cerevisiae deletion strains, locus YNL128W, strain TEP1, hits give low values) of the same molecule?
Its normalized growth is 0.589 (active).

What about the normalized growth (S. cerevisiae deletion strains, locus YNL233W, strain BNI4, hits give low values) of the same molecule?
Its normalized growth is 0.91.

And the normalized growth (S. cerevisiae deletion strains, locus YNL250W, strain rad50, hits give low values)?
Its normalized growth is 1.02.

And the normalized growth (S. cerevisiae deletion strains, locus YNL271C, strain bni1, hits give low values)?
Its normalized growth is 1.

What about the normalized growth (S. cerevisiae deletion strains, locus YNL298W, strain CLA4, hits give low values) of the same molecule?
The normalized growth was 1.01.

And the normalized growth (S. cerevisiae deletion strains, locus YNL307C, strain MCK1, hits give low values)?
The normalized growth was 1.02.

And the normalized growth (S. cerevisiae deletion strains, locus YNL322C, strain KRE1, hits give low values)?
Its normalized growth is 0.715 (active).

What about the normalized growth (S. cerevisiae deletion strains, locus YNR052C, strain pop2, hits give low values) of the same molecule?
The normalized growth was 0.975.

And the normalized growth (S. cerevisiae deletion strains, locus YOL006C, strain TOP1, hits give low values)?
The normalized growth was 0.29 (active).

And the normalized growth (S. cerevisiae deletion strains, locus YOL012C, strain htz1)?
Its normalized growth is 0.377.

What about the normalized growth (S. cerevisiae deletion strains, locus YOL147C, strain pex11, hits give low values) of the same molecule?
Its normalized growth is 1.02.

And the normalized growth (S. cerevisiae deletion strains, locus YOR061W, strain CKA2, hits give low values)?
Its normalized growth is 0.803 (active).

What about the normalized growth (S. cerevisiae deletion strains, locus YOR069W, strain VPS5, hits give low values) of the same molecule?
The normalized growth was 0.951.

And the normalized growth (S. cerevisiae deletion strains, locus YOR136W, strain idh2, hits give low values)?
The normalized growth was 1.01.

What about the normalized growth (S. cerevisiae deletion strains, locus YOR144C, strain elg1, hits give low values) of the same molecule?
Its normalized growth is 1.01.

And the normalized growth (S. cerevisiae deletion strains, locus YOR184W, strain ser1, hits give low values)?
The normalized growth was 0.926.

What about the normalized growth (S. cerevisiae deletion strains, locus YOR316C, strain cot1, hits give low values) of the same molecule?
Its normalized growth is 1.02.

And the normalized growth (S. cerevisiae deletion strains, locus YPR119W, strain clb2, hits give low values)?
Its normalized growth is 1.03.

And the normalized growth (S. cerevisiae deletion strains, locus YPR141C, strain kar3, hits give low values)?
The normalized growth was 1.02.

What about the normalized growth (S. cerevisiae deletion strains, locus YPR163C, strain tif3, hits give low values) of the same molecule?
The normalized growth was 1.02.

And the normalized growth (S. cerevisiae deletion strains, locus YPR167C, strain met16, hits give low values)?
Its normalized growth is 1.02.

What about the normalized growth (S. cerevisiae deletion strains, strain wtn01, hits give low values) of the same molecule?
The normalized growth was 0.947.

What about the normalized growth (S. cerevisiae strains, strain wild type, hits give low values) of the same molecule?
Its normalized growth is 0.56 (active).
